Assay outcomes deposited in PubChem by National Center for Advancing Translational Sciences (NCATS).
Compounds with a hit are over-represented: about 2.7% of the library has one in this group of screens.
Tau fibril ThT – qHTS for Inhibitors of Tau Fibril Formation, Thioflavin T Binding; 270,000 compounds, 2.1% hits; Potency, µM (titrated, usually from 57.4 µM), without a hit: top-dose activity, negative = inhibition, hits mostly inhibitors; AID 1460, 2008; Microtubule-associated protein tau (Homo sapiens), P10636; recombinant tau K18 P301L, heparin-induced fibrillization, ThT fluorescence; note: potency is the fitted concentration of half-maximal effect; nearly all actives have a fitted effect of over 55% in size
Target sequence (P10636 561-689 P618L limits assumed): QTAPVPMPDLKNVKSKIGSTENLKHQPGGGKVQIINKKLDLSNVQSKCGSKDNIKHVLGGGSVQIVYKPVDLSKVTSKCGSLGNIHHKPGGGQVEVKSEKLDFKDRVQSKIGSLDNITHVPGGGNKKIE
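Heparin-induced (20 uM) aggregation of recombinant human K18 P301L tau, 15 uM unlabeled with 0.24 uM labeled, pH 7 acetate buffer, 6 hr at 37 C with compound. Fibrils quantified by 30 uM ThT fluorescence after 1 hr ambient incubation.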
Tau fluor counter – Counterscreen qHTS for Inhibitors of Tau Fibril Formation, Fluorescence Polarization; AID 1463, 2008; Potency, µM (series often up to 57.7 µM), inactives show top-dose activity change, negative = decrease; 280,000 compounds, 0.93% hits; tau K18 P301L (four-repeat tau fragment) Alexa594 fluorescence, heparin fibrillization; note: potency is the fitted concentration of half-maximal effect; nearly all actives have a fitted effect of over 55% in size
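Human K18 P301L tau (15 uM unlabeled plus 0.24 uM Alexa 594-labeled, final) in 100 mM sodium acetate pH 7 was mixed with compound and 20 uM heparin and incubated 6 hr at 37 C.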
Coupling enz – qHTS Assay for Inhibitors of Fructose-1,6-bisphosphate Aldolase from Giardia Lamblia: Coupling assay counterscreen | coupling enzyme system counterscreen, AmpLite Red fluorescence | activity change, negative = inhibition, % at 58.2 µM, hits read low | 290,000 compounds, 0.67% hits | AID 2472, 2010; in the data active = activity change below about -30%
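First, compound is pin-transferred into glyceraldehyde-3-phosphate coupling-enzyme reagent at 57.5 uM final and held 10 min at RT. Next, substrate, coupling system and AmpLite Red are added. After 20 min RT, fluorescence (525/598 nm) is read.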
Tau FP inhib – qHTS for Inhibitors of Tau Fibril Formation, Fluorescence Polarization. Microtubule-associated protein tau (Homo sapiens), P10636. K18 P301L tau heparin fibrillization, Alexa594 FP, 6 h. Potency, µM (doses to about 57.7 µM), for inactives: at the top dose activity, negative = inhibition, actives largely listed as inhibitors. 280,000 compounds, 0.39% hits; note: potency is the fitted concentration of half-maximal effect; nearly all actives have a fitted effect of over 55% in size
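K18 P301L tau (15 uM unlabeled/0.24 uM Alexa 594-labeled, final) + compound + heparin 20 uM final; 100 mM NaOAc pH 7; 6 hr 37 C; ThT 30 uM final added, 1 hr RT; FP ex 555/em 632 nm.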
Numbers without * were called inactive; [ ] = another dose, or the depositor's remark. Unless noted, calls come from the whole dose curve; as a rule, active = well fitted curve in the direction sought with a large enough effect; inconclusive = small, poorly fitted or top-dose-only effect, or another doubt; inactive = no such curve, though single readings can be large; an effect the other way counts as inactive or inconclusive. % is set by controls: 0 for no effect and ±100 for the full control effect.

How did COc1ccc(S(=O)(=O)/N=C2/NC(=O)/C(=C\c3ccco3)S2)cc1 do in these assays?
Tau fibril ThT: 1%; Tau fluor counter: -1%; Coupling enz: 11; Tau FP inhib: 10%

What do the screens show for `COc1ccccc1/C=C/C(=O)/C=C/c1ccccc1O`?
Tau fibril ThT: 14µM*; Tau fluor counter: -28%; Coupling enz: -13; Tau FP inhib: inconclusive

Results for Nc1nc2ccc([N+](=O)[O-])c(N)c2s1 ?
Tau fibril ThT: 11µM*; Tau fluor counter: inconclusive; Coupling enz: -1; Tau FP inhib: inconclusive

What do the screens show for `Cc1ccc2nc3sc(C(=O)NCc4ccco4)c(N)c3cc2c1`?
Tau fibril ThT: inconclusive; Tau fluor counter: -30%; Coupling enz: 2; Tau FP inhib: -12%

What do the screens show for `O=C1C(Cl)=C(N2CCCCCC2)C(=O)N1c1ccc(Br)cc1`?
Coupling enz: 5

Results for Fc1ccc(N=c2ssnc2Cl)c(F)c1 ?
Tau fibril ThT: 14µM*; Tau fluor counter: -15%; Coupling enz: 1; Tau FP inhib: inconclusive

Results for CCOc1ccc(NC(=O)CSc2ncc3c(n2)-c2ccccc2N(Cc2ccccc2C)S3(=O)=O)cc1 ?
Tau fibril ThT: inconclusive; Tau fluor counter: -15%; Tau FP inhib: inconclusive

How did COC(=O)c1cc(N=Nc2c(C)[nH]c3ccccc23)cc(C(=O)OC)c1 do in these assays?
Tau fibril ThT: inconclusive; Tau fluor counter: inconclusive; Coupling enz: 2; Tau FP inhib: 2%

How did CCN1CC2=C(OC(N)=C(C#N)C2c2cccs2)/C(=C/c2cccs2)C1 (configuration not stated) do in these assays?
Tau fibril ThT: 16µM*; Tau fluor counter: -25%; Coupling enz: -5; Tau FP inhib: -6%

What do the screens show for `Nn1cnnc1N/N=C/c1ccc(F)cc1`?
Coupling enz: 0

How did CCOC(=O)C1=C(C)N(c2ccc(C)c(C)c2)C(=O)/C1=C\c1ccco1 do in these assays?
Tau fibril ThT: 28µM*; Tau fluor counter: -26%; Coupling enz: 1; Tau FP inhib: inconclusive

How did C(=N\N(Cc1ccccc1)c1ccccc1)/c1cccnc1 do in these assays?
Tau fibril ThT: inconclusive; Tau fluor counter: -26%; Coupling enz: 1; Tau FP inhib: 2%
